Measurements reported in PubChem BioAssay AID652023 (National Center for Advancing Translational Sciences (NCATS), 2013).
The other results are listed elsewhere or left out. Results filed as inconclusive are left out. The source made the active and inactive calls. Calls come from the whole dose curve; as a rule, active = well fitted inhibition curve with a large enough effect; inconclusive = small, poorly fitted or top-dose-only effect; inactive = flat fitted curve, though single readings scatter.

Molecular target: Thioredoxin reductase 1, cytoplasmic (Rattus norvegicus) (UniProt O89049)
Sequence (O89049 whole entry, looked up): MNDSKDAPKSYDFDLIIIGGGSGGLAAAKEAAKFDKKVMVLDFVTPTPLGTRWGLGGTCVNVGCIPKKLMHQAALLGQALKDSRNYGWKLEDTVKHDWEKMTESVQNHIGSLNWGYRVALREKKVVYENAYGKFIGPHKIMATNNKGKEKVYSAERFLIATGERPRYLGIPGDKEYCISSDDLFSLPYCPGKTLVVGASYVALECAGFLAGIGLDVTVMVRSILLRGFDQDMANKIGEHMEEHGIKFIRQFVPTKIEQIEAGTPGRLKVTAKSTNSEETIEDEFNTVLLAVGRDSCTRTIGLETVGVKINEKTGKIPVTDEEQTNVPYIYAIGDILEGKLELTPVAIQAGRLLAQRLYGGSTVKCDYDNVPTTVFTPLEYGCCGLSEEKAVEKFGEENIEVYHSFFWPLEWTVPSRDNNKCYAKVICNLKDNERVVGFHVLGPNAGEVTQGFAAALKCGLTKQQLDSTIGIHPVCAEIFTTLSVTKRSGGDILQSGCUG
Experiment: qHTS Assay for Inhibitors of Mammalian Selenoprotein Thioredoxin Reductase 1 (TrxR1): Hit Validation in Primary Screen
Settings: recombinant TrxR1, NADPH fluorescence consumption, selenite substrate
From the text: The selenoprotein thioredoxin reductase (TrxR; EC 1.8.1.9) is a FAD containing homodimeric pyridine nucleotide-disulfide oxidoreductase with many cellular roles. Together with NADPH and its prime substrate thioredoxin (Trx), the enzyme forms the core of the Trx system. The mammalian Trx system exerts a wide spectrum of functions including redox regulation, antioxidant defense, regulation of transcription factors as well as support of cell growth and replication. Many of these functions involve the reduction of Trx, which may subsequently reduce a number of different substrates including ribonucleotide reductase, peroxiredoxins or NFkB. […]
Assay protocol: 2 uL of reagents (buffer in column 4 as negative control and 90 nM rTrxR1 in columns 1-3 and 5-48) were dispensed into Greiner black solid-bottom 1,536-well assay plates, followed by 1 uL of NADPH (400 uM final concentration) to each well. […] The plate was immediately transferred to a ViewLux high-throughput CCD imager (PerkinElmer), wherein kinetic measurements of NADPH fluorescence (Ex 340 nm, Em 450 nm) were acquired (8 minute kinetic read). Read 1 was utilized to assess the capacity of a compound to serve as an rTrxR1 substrate, i.e. a decrease in NADPH fluorescence compared to the no-compound background is an indication of a substrate behavior for that particular compound. […]

## COc1ccc(-c2nc(CS(=O)CC(=O)N3CCC4(CC3)OCCO4)c(C)o2)cc1 (stereo unspecified)
  Potency: 7.52 µM (active)
